# Calls of active or inactive are those of the source. The rule behind the calls is not given here.
# Molecular target: Estrogen receptor (Homo sapiens) (UniProt P03372)
# Assay: ERalpha ligand binders by competition, primary screen, cell-based, Cos7 ERalpha-GFP, flow cytometry (AID 1211);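 note: 0% = DMSO vehicle wells and 100% = no E2-Alexa633 signal left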
# Conditions: fluorescent ligand competition, stronger effect = higher value
# Sequence of Estrogen receptor (Homo sapiens) (P03372 whole entry, looked up): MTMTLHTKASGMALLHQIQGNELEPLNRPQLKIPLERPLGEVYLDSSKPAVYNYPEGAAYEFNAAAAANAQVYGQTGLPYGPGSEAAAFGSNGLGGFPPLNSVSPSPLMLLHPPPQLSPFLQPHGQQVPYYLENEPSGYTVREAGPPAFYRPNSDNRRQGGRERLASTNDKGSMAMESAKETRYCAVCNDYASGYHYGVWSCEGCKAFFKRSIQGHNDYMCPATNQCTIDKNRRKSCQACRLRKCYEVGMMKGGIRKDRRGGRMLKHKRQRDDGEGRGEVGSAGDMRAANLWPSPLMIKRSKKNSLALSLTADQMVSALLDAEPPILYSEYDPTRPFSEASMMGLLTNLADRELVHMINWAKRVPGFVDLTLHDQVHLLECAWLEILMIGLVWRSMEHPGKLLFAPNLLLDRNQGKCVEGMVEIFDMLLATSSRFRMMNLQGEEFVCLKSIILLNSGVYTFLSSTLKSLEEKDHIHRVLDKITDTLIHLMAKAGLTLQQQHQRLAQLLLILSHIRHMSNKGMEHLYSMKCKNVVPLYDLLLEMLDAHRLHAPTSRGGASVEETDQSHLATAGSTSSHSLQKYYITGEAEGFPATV
SMILES,inhibition of ligand binding (at 10 µM),"inhibition of ligand binding (binding inhibition, at 0.1 µM) [%]"
CCCCN(CCCC)S(=O)(=O)c1ccc(NC(=O)Cc2cccs2)cc1,61% (inactive),46
CC1(C)Cc2c(sc3c4nnnn4c4nnnn4c23)CO1,12% (inactive),21
Cn1c(C(=O)Nc2ccc3c(c2)OCO3)cc2c(=O)n(C)c3ccccc3c21,26% (inactive),15
CCOC(=O)c1c(NC(=O)CSc2nnc(-c3ccccc3)o2)sc(C(C)=O)c1C,21% (inactive),33
Cc1nnc(NC(=O)CSc2nc3c(c(=O)n2CCc2ccccc2)SC(C)C3)s1 (stereo unspecified),23% (inactive),61
Cc1cc(C)c(S(=O)(=O)/N=C2\C=CC(=O)C(Cl)=C2)c(C)c1,20% (inactive),7
Cc1ccc(-c2nn3c(C)nnc3s2)cc1NC(=O)COc1ccc(Cl)cc1,38% (inactive),42
Cc1cc(C(=O)O)ccc1-n1c(C)ccc1C,43% (inactive),58
COc1ccc(N2Cc3cccc(C(=O)N4CCN(C(=O)c5ccco5)CC4)c3C2=O)cc1,20% (inactive),38
O=C(NCc1ccco1)c1cc2c(s1)CSC2,24% (inactive),25
Cc1snc2sc(C(=O)c3ccc(Br)cc3)c(N)c12,48% (inactive),29
C[C@]12CC[C@@H]3c4ccc(O[C@@H]5O[C@H](C(=O)O)[C@@H](O)[C@H](O)[C@H]5O)cc4CC[C@H]3[C@@H]1C[C@@H](O)[C@@H]2O,72% (active),40
CCC(=O)Oc1ccc(C(CC)C(CC)c2ccc(OC(=O)CC)cc2)cc1 (stereo unspecified),80% (active),89
